# Reference: PubChem BioAssay (NCATS)
# Inconclusive results are not listed. Where a call stands in place of a potency, no number is given. The source made the active and inactive calls. Unless noted, calls come from the whole dose curve.
# Key:
# [1] = qHTS for Inhibitors of the Functional Ribonucleoprotein Complex (vRNP) of Lassa (LASV) Arenavirus: LASV Primary Screen - GLuc reporter signal (AID 1347082; calls by dose curve; tested in HEK293 reporter line; note: nearly all actives have a fitted effect of over 60% in size)
# [2] = qHTS for Inhibitors of the Functional Ribonucleoprotein Complex (vRNP) of Lassa (LASV) Arenavirus: Viability assay - alamar blue signal for LASV Primary Screen (AID 1347083; calls by dose curve; tested in HEK293 reporter line; note: nearly all actives have a fitted effect of over 80% in size)
# [3] = qHTS for Inhibitors of the Functional Ribonucleoprotein Complex (vRNP) of Lymphocytic Choriomeningitis Arenaviruses (LCMV): Viability assay - alamar blue signal for LCMV Primary Screen (AID 1347085; calls by dose curve; tested in HEK293 reporter line; note: nearly all actives have a fitted effect of over 80% in size)
# [4] = target: Nucleoprotein (Lymphocytic choriomeningitis virus (strain Armstrong)) (UniProt P09992); assay: qHTS for Inhibitors of the Functional Ribonucleoprotein Complex (vRNP) of Lymphocytic Choriomeningitis Arenaviruses (LCMV): LCMV Primary Screen - GLuc reporter signal (AID 1347086); note: nearly all actives have a fitted effect of over 70% in size
# Sequence of Nucleoprotein (Lymphocytic choriomeningitis virus (strain Armstrong)) (P09992 whole entry, looked up): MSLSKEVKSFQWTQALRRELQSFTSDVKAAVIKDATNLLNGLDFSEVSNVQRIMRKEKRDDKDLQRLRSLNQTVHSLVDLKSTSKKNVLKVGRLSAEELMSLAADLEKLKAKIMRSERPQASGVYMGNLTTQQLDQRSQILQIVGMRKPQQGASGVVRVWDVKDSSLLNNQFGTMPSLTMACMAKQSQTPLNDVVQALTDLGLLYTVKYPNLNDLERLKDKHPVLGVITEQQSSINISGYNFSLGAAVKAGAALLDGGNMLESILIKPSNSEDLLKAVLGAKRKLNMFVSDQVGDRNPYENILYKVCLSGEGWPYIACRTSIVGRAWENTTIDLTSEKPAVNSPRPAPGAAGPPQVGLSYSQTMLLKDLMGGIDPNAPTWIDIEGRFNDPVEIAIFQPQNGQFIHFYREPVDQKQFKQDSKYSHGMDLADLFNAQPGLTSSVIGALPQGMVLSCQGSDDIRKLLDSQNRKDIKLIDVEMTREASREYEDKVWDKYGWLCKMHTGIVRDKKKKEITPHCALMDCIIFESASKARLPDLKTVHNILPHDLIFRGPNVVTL
# [5] = Cytotoxicity counterscreen for inhibitors of SARS-CoV-2 cell entry (AID 1645845); note: nearly all actives have a fitted effect of over 50% in size
# Outline: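 After a 15 min room-temperature ATPLite 1step step, luminescence reflected ATP remaining in HEK293-ACE2 cells exposed to compound for 1 h plus 48 h at 37 C, with percent activity set by cell and no-cell controls.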
# [6] = Primary qHTS to identify inhibitors of SARS-CoV-2 cell entry (AID 1645846); conditions: activity change, negative = inhibition: at 57.1 µM (top of the series) unless noted; note: nearly all actives have a fitted effect of over 45% in size
# Outline: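 HEK293 cells stably expressing human ACE2, pre-treated 1 h with compound, then infected with MLV particles pseudotyped with Wuhan-Hu-1 spike (C-terminal 19-aa truncation). Luciferase luminescence after 48 h at 37 °C, normalised to spike PP and bald PP.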
# Potency is the fitted concentration of half-maximal effect.
Compound,Potency [1],Potency [2],Potency [3],Potency [4],Potency [5],Potency [6],"activity change, negative = inhibition [6]"
N#CC1(c2ccc(NC(=O)c3cccnc3NCc3ccncc3)cc2)CCCC1,inactive,inactive,inactive,inactive,inactive,inactive,–
OC[C@@H](O)[C@@H](O)[C@H](O)[C@@H](O)CO,inactive,inactive,inactive,inactive,inactive,inactive,–
O=C(Nc1ccccc1Br)N[C@@H]1CCN(c2ccc(C(F)(F)F)cn2)C1,inactive,inactive,inactive,inactive,inactive,–,–
O=S(=O)(O)c1ccc2cc(N=Nc3cc(S(=O)(=O)O)c4cccnc4c3O)ccc2c1,inactive,inactive,inactive,inactive,inactive,inactive,–
NC(=O)[C@@H](CCC(F)(F)F)N(Cc1ccc(-c2ncon2)cc1F)S(=O)(=O)c1ccc(Cl)cc1,inactive,inactive,inactive,inactive,inactive,–,-47.2%
O=C(NCc1ccncc1)C12C[C@H]3C[C@@H](C1)CC(c1ccc(Cl)cc1)(C3)C2,inactive,inactive,inactive,inactive,inactive,–,–
Clc1ccc2c(N3CCN(CCCN4CCN(c5ccnc6cc(Cl)ccc56)CC4)CC3)ccnc2c1,inactive,inactive,inactive,inactive,inactive,–,-11.2%
CC(C)Nc1cc(C(F)(F)F)cc2nc(NC(=O)c3cccnc3)nn12,inactive,inactive,inactive,inactive,inactive,–,-4.48%
O=[N+]([O-])c1cn2c(n1)OC[C@@H](OCc1ccc(OC(F)(F)F)cc1)C2,inactive,inactive,inactive,inactive,inactive,–,–
OCc1ccc(-c2ccc(-c3ccc(CO)s3)o2)s1,inactive,inactive,inactive,inactive,inactive,inactive,–
C[C@H](c1ccc(F)cc1CCCC(=O)O)N(c1cc(F)ccc1F)S(=O)(=O)c1ccc(Cl)cc1,inactive,inactive,inactive,inactive,inactive,–,–
O=c1ncn2nc(Sc3ccc(F)cc3F)ccc2c1-c1c(Cl)cccc1Cl,inactive,inactive,inactive,inactive,inactive,–,–
CNC(=O)c1ccc(-c2cnc3ncc(Cc4ccc5ncccc5c4)n3n2)cc1F,inactive,inactive,inactive,inactive,inactive,–,–
COc1ccc(C(=O)CC2(O)C(=O)Nc3c(Cl)ccc(Cl)c32)cc1 (configuration not stated),24300 nM (active),1530 nM (active),432 nM (active),2730 nM (active),inactive,–,–
O=C(O)Cc1cccc(OCCCN(Cc2cccc(C(F)(F)F)c2Cl)CC(c2ccccc2)c2ccccc2)c1,inactive,inactive,inactive,inactive,inactive,–,–
CCCCCNC(=O)N1CCC(CN(Cc2ccc(Cl)cc2)Cc2ccc([N+](=O)[O-])s2)C1 (configuration not stated),inactive,inactive,inactive,inactive,inactive,–,-21.9%
C[C@H](NC(=O)[C@@H](O)c1cc(F)cc(F)c1)C(=O)N[C@@H]1C(=O)N(C)c2ccccc2-c2ccccc21,inactive,inactive,inactive,inactive,inactive,–,–
C=C(C)[C@@H]1CC[C@]2(C)CC[C@]3(C)[C@H](CC[C@@H]4[C@@]5(C)CC[C@H](O)C(C)(C)[C@H]5CC[C@]43C)[C@@H]12,inactive,inactive,inactive,inactive,inactive,inactive,–
COc1ccc(-c2ccc3ncc4c(c3c2)n(-c2ccc(N3CCNCC3)c(C(F)(F)F)c2)c(=O)n4C)cn1,2.2 nM (active),inactive,inactive,inactive,4470 nM (active),3160 nM (active),–
Cn1c(=O)c(-c2c(Cl)cccc2Cl)cc2cnc(Nc3cccc(C(=O)O)c3)nc21,inactive,inactive,inactive,inactive,inactive,inactive,–
Cc1ccc(C(C)(O)c2nc3ccccc3s2)c(C)c1 (configuration not stated),inactive,inactive,inactive,inactive,inactive,–,–
Cc1ccc2c(c1)C(=O)[C@]1(O)CCN(c3ccccc3)C1=N2,inactive,inactive,inactive,inactive,inactive,–,-18.4%
C[C@H](NC(=O)C(=O)Nc1ccccc1C(C)(C)C)C(=O)N[C@@H](CC(=O)O)C(=O)COc1c(F)c(F)cc(F)c1F,inactive,inactive,inactive,inactive,inactive,–,-42.2%
CN(C[C@@H]1COCCO1)S(=O)(=O)Nc1ccc2ccc3ncc(-c4cnn(C)c4)cc3c(=O)c2c1,inactive,inactive,inactive,inactive,inactive,–,–
CC(C)(F)C[C@H](N[C@@H](c1ccc(-c2ccc(S(C)(=O)=O)cc2)cc1)C(F)(F)F)C(=O)NC1(C#N)CC1,inactive,inactive,inactive,inactive,inactive,–,–
CC(NCCc1ccc(O)cc1)C(O)c1ccc(O)cc1 (configuration not stated),inactive,inactive,inactive,inactive,inactive,–,-5.33%
Nc1cccc(-c2cc3c(Oc4cccc(O)c4)ncnc3[nH]2)c1,inactive,34300 nM (active),30600 nM (active),inactive,inactive,–,–
COc1ccc2c(Oc3ccc(NC(=O)c4c(C)n(CC(C)(C)O)n(-c5ccccc5)c4=O)cc3F)ccnc2c1,inactive,inactive,inactive,inactive,inactive,–,-8.07%
COc1c(N2C[C@@H]3CCCN[C@H]3C2)c(F)cc2c(=O)c(C(=O)O)cn(C3CC3)c12,inactive,inactive,inactive,inactive,inactive,–,2.05%
C=Cc1c(C)c2cc3nc(cc4[nH]c(cc5nc(cc1[nH]2)C(C)=C5CCC(=O)O)c(CCC(=O)OC)c4C)[C@@]1(C)C3=CC=C(C(=O)OC)[C@H]1C(=O)OC,1720 nM (active),344 nM (active),172 nM (active),217 nM (active),inactive,inactive,–
